The molecules below were run on T1, MLCK. Details: concentration: 1 μM, replicates: in singlicate; n = 1.
T1 construct: gene MYLK3
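Also: KINOMEscan kinase panel screen.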

| Structure (SMILES) | %Inh |
| --- | --- |
| c1ccc(-c2ccnc3[nH]ccc23)cc1 [SB-693578] | 0% |
| COc1ccc(Nc2nccc(N3CCC(NC(=O)C(C)c4ccc(Cl)cc4)C3)n2)cc1 (stereo not drawn) [GSK1379735] | 14% |
| Nc1nccc(-c2c(-c3ccc(F)cc3)ncn2C2CCN(Cc3ccccc3)CC2)n1 [SB-219980] | 5% |
| Cl.Cl.Cl.N#Cc1ccc(CCNc2nccc(-c3cccc(CN4CCNCC4)c3)n2)cc1 [GSK2137462] | 0% |
| Cc1cccc2c(-c3ccncn3)c(-c3ccc(F)cc3)nn12 [GW515532] | 0% |
| O=C(Nc1n[nH]c2nc(-c3cccs3)c(Br)cc12)C1CC1 [SB-735297] | 90% |
| CC(=O)c1c(C)c2cnc(Nc3ccn(C)n3)nc2n(C2CCCC2)c1=O | 0% |
| COc1cccc(NC(=O)Nc2ccc(C)c(-c3ccc(C(=O)Nc4ccncc4)cc3)c2)c1 [GSK1398474] | 6% |
| CCc1ccc(-c2ccc3c(c2)-c2n[nH]cc2S(=O)(=O)N3C)cc1 | 16% |
| CNc1nc(-c2ccc3c(N)n[nH]c3c2)cc(N2C[C@@H](C(=O)Nc3ccccc3)CC[C@H]2C)n1 [GSK2298859] | 0% |
| COc1cccc(C2=C(Nc3cc(Cl)c(O)c(Cl)c3)C(=O)NC2=O)c1 [SB-390767] | 0% |
| Cn1cncc1C(=O)NC1CCN(c2ccnc(Nc3ccc(F)cc3)n2)C1 (stereo not drawn) [GSK1379717] | 0% |
| Fc1ccc(-c2nc3n(c2-c2ccncc2)CCS3)cc1 [GI98581] | 15% |
| CS(=O)(=O)CCNCc1nc(-c2ccc3ncnc(Nc4ccc(OCc5ccccc5)c(Cl)c4)c3c2)cs1.Cl [GW582764] | 89% |
| COc1ccc(Nc2nccc(NCCNC(=O)Nc3cc(C)ccc3C)n2)cc1 [GSK1379899] | 0% |
| O=c1cc(N2CCOCC2)nc2n(Cc3cccc(Cl)c3Cl)c3ccccc3n12 [GSK2299009] | 16% |
| FC(F)(F)c1ccccc1-c1cc(-c2c[nH]nc2-c2ccccn2)ccn1 [GW679396] | 4% |
| Cn1cncc1-c1cc2c(Nc3ccc(OCc4ccccc4)cc3)ncnc2cn1 [GW281179] | 0% |

| Structure (SMILES) | %Inh |
| --- | --- |
| COc1ccc(CSc2nnc(-c3ccc4c(c3)CCO4)o2)cc1 | 0% |
| CC(=O)c1cccc(NC(=O)NC2CCN(c3ccnc(Nc4ccc(F)cc4)n3)C2)c1 (stereo not drawn) [GSK1379710] | 0% |
| CNc1cc(-c2ccc3c(N)n[nH]c3c2)nc(N)n1 [GSK2224810] | 73% |
| Cc1nccc(-c2c(-c3ccc(F)cc3)ncn2CCCN2CCOCC2)n1.Cl [SB-282975] | 0% |
| Cc1ccccc1-c1cc(-c2c[nH]nc2-c2ccccn2)ccn1 [GW680061] | 0% |
| COc1nccc(-c2c(-c3ccc(F)cc3)ncn2CCCN2CCOCC2)n1 [SB-282852] | 0% |
| Cc1ccc(-c2nc(Nc3ccncc3)c3ccccc3n2)s1 [GSK189015] | 14% |
| Nc1cccc(-c2ccc3c(N)n[nH]c3c2)n1 [GSK2192730] | 76% |
| COC(=O)C(NC(=O)NC1CCN(c2ccnc(Nc3ccc(F)cc3)n2)C1)c1ccccc1 (stereo not drawn) [GSK1379712] | 5% |
| CN1c2ccc(-c3ccc(C(N)=O)cc3)cc2-c2[nH]ncc2S1(=O)=O | 0% |
| CC(=O)c1c(C)c2cnc(Nc3ccc(N4CCNCC4)cn3)nc2n(C2CCCC2)c1=O | 8% |
| CS(=O)(=O)Cc1ccc(Nc2nccc(-c3c(-c4cccc(NC(=O)C5CCCCC5)c4)nn4ncccc34)n2)cc1 [GSK350559] | 3% |
| Cc1ccc(NC(=O)Nc2ccccc2)cc1-c1ccc(C(=O)Nc2ccncc2)cc1 [GSK1398471] | 0% |
| NS(=O)(=O)c1cccc(N/C=C2\C(=O)Nc3ccc(S(=O)(=O)Cc4c(Cl)cccc4Cl)cc32)c1 [GSK398099] | 0% |
| COc1ccc2cc(-c3nc(-c4ccccc4C(C)C)[nH]c3-c3ccncc3)ccc2c1 [SB-660566] | 6% |
| O=C(Nc1n[nH]c2cc(-c3ccsc3)ccc12)C1CC1 [SB-732932] | 65% |
| COc1cccc(CNC(=O)NC2CCN(c3ccnc(Nc4ccc(F)cc4)n3)C2)c1 (stereo not drawn) [GSK1379723] | 0% |
| Cc1cnc(N)c(/C=C/c2cncc(C(=O)NCCc3ccc(Cl)cc3Cl)c2)c1.Cl [GSK190937] | 6% |

Source: paper PMC5540273 (PLoS ONE, 2017)
